# PubChem BioAssay (Tox21)
# “And” between values parts separate entries of the source, which are not always exact repeats. Equal entries are not always repeated. Results filed as inconclusive are left out. A call without a number means that no potency is given here. Some compounds were tested as several samples or in several runs, with calls that do not always agree. The source made the active and inactive calls. Unless noted, calls follow the shape of the dose curve; as a rule, active = well fitted curve in the direction sought with a large enough effect in the repeat runs; inconclusive = weak or mixed curves; inactive = no such curve, though single readings can be large; an effect the other way counts as inactive or inconclusive.
# How the values were obtained:
# [1] = qHTS assay to identify small molecule antagonists of the estrogen receptor alpha (ER-alpha) signaling pathway using the BG1 cell line in the presence of 0.1 nM 17-beta-estradiol - cell viability counter screen (AID 1259241); also: nearly all actives have a fitted effect of over 40% in size; also: potency is read from the fitted curve at half-maximal effect
# How it was run: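 Estradiol-stimulated (0.1 nM) VM7Luc4E2 cells exposed to compounds 22 hr; viability measured by fluorescence of cleaved CellTiter-Fluor substrate after 30 min.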
# [2] = qHTS assay to identify small molecule antagonists of the androgen receptor (AR) signaling pathway using the MDA cell line in the presence of 0.5 nM R1881 - cell viability counter screen (AID 1259242); also: nearly all actives have a fitted effect of over 45% in size; also: potency is read from the fitted curve at half-maximal effect
# How it was run: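 R1881 at 0.5 nM final stimulated MDA-kb2 cells during 16 hr compound treatment at 37C. Cytotoxicity read: CellTiter-Fluor fluorescence after 30 min.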
# [3] = qHTS assay to identify small molecule HDAC inhibitors (AID 1259364);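 also: wild-type HCT-116 cells with endogenous class I/II HDAC activity; top concentration of the series differs between compounds; nearly all actives have a fitted effect of over 45% in size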
# How it was run: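 Relative class I and II HDAC activity is taken from the luminogenic signal in HCT-116 cells, with compound exposure 2 hr and reagent development 30 min at room temperature.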
# [4] = qHTS assay to identify small molecule HDAC inhibitors - cell viability counter screen (AID 1259365); also: nearly all actives have a fitted effect of over 50% in size; also: potency is read from the fitted curve at half-maximal effect
# How it was run: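 After overnight seeding at 1,500 cells per well, wild-type HCT-116 cultures took up compounds in DMSO for 2hr at 37 C. Viable cell content came from luminescence with CellTiter-Glo.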
# [5] = qHTS assay to identify small molecule agonists of the sonic hedgehog signaling (Shh) pathway (AID 1259368; calls by dose curve; also: nearly all actives have a fitted effect of over 15% in size; also: potency is read from the fitted curve at half-maximal effect)
# How it was run: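 Mouse fibroblast (NIH/3T3) reporter cells with stably integrated Gli1-Luc were treated 24 hr with compound; firefly luciferase luminescence served as the read-out.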
# [6] = biological target: Estrogen receptor (Homo sapiens) (UniProt P03372); test: qHTS assay to identify small molecule antagonists of the estrogen receptor alpha (ER-alpha) signaling pathway using the BG1 cell line in the presence of 0.1 nM 17-beta-estradiol (AID 1259244); also: nearly all actives have a fitted effect of over 50% in size; also: potency is read from the fitted curve at half-maximal effect
# How it was run: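 VM7Luc4E2; 4xERE-luciferase; 0.1 nM E2 final; 22 h co-incubation, 37C; ONE-Glo luminescence after 30 min at room temperature.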
# [7] = qHTS assay to identify small molecule agonists of the sonic hedgehog signaling (Shh) pathway - cell viability counter screen (AID 1259366); also: nearly all actives have a fitted effect of over 50% in size; also: potency is read from the fitted curve at half-maximal effect
# How it was run: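 Same-well cytotoxicity read. Gli1-Luc reporter 3T3 cells; compounds 24hr, 37C/5% CO2; CellTiter-Fluor fluorescence.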
# [8] = qHTS assay to identify small molecule antagonists of the sonic hedgehog signaling (Shh) pathway - cell viability counter screen (AID 1259367); also: nearly all actives have a fitted effect of over 55% in size; also: potency is read from the fitted curve at half-maximal effect
# How it was run: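 NIH/3T3-derived Gli1-Luc reporter cells (2,000 per well) rested 4 hr at 37 C, then received DMSO compounds plus conditioned medium. After 23 hr of treatment, CellTiter-Fluor was added for 1 hr at 37C and fluorescence read.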
# [9] = biological target: Androgen receptor (Homo sapiens) (UniProt P10275); test: qHTS assay to identify small molecule antagonists of the androgen receptor (AR) signaling pathway using the MDA cell line in the presence of 0.5 nM R1881 (AID 1259243); also: nearly all actives have a fitted effect of over 50% in size; also: potency is read from the fitted curve at half-maximal effect
# How it was run: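 We exposed MDA-kb2 cells to compounds under 0.5 nM R1881 stimulation for 16 hr at 37C and quantified MMTV-driven luciferase by luminescence.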
# [10] = qHTS assay to identify small molecule phospholipidosis (PLD) inducers (AID 1259344; active = well fitted curve in the direction sought with a large enough effect; an effect the other way counts as inactive or inconclusive)
# How it was run: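 HepG2 cells on collagen I, attached 4 h at 37 C, were co-treated with compound and LipidTOX Red dye for 24 h at 37 C, then fixed with paraformaldehyde plus Hoechst 33342 and imaged by high-content microscopy for phospholipid accumulation.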
# Chain of Estrogen receptor (Homo sapiens) (P03372 whole entry, looked up): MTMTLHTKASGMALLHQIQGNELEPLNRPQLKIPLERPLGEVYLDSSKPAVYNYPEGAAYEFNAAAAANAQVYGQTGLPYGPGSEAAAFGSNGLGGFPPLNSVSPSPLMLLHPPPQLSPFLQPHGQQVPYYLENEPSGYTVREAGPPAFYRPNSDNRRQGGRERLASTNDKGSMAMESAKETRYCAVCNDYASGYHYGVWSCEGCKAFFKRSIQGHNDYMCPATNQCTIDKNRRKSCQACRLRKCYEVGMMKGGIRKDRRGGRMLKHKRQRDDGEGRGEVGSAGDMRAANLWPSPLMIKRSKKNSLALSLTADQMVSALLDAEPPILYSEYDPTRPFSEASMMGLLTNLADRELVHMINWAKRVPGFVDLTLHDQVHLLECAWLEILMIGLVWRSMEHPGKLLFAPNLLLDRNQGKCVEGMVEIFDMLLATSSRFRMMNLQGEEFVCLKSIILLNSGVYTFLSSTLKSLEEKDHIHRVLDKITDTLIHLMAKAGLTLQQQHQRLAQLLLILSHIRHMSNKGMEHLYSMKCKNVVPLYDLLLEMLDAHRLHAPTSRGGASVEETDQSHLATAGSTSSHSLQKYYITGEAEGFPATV
# Chain of Androgen receptor (Homo sapiens) (P10275 whole entry, looked up): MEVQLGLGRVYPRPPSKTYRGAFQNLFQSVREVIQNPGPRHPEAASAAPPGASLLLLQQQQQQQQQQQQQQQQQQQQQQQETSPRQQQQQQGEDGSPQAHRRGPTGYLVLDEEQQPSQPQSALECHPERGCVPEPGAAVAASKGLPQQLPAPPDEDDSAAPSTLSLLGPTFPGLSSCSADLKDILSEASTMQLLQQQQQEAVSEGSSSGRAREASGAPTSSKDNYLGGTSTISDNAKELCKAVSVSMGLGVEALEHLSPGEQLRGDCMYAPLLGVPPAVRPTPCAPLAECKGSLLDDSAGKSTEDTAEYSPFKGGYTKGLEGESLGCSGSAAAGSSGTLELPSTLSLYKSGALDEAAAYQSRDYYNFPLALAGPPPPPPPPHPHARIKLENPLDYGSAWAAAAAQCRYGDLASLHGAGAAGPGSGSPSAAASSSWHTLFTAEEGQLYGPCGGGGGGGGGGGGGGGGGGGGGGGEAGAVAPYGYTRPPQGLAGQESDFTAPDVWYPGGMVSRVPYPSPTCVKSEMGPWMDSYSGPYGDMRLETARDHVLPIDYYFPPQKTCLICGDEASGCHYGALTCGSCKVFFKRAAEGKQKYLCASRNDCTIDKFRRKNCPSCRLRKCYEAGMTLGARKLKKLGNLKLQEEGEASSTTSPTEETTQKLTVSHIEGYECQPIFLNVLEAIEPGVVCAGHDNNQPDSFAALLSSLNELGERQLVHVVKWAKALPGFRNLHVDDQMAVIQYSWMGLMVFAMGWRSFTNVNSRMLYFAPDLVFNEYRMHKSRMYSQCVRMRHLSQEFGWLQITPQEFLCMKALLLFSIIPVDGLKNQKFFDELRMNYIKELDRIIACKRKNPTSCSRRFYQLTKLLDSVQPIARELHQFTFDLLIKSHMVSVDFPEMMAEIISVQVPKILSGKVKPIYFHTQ
Compound,Potency [1],Potency [2],Potency [3],Potency [4],Potency [5],Potency [6],Potency [7],Potency [8],Potency [9],outcome [10]
CC(=O)[O-].CC(=O)[O-].[Co+2],inactive,inactive,inactive,inactive,54.5 µM (active),–,–,–,–,–
CCN(CC)C(=S)S,15.3 µM (active),–,inactive,inactive,inactive,13.6 µM (active),38.9 µM (active) and 13.6 µM (active) and 27.3 µM (active),7.65 µM (active) and inactive,–,–
CCCCCCCc1ccc(O)cc1,inactive,–,inactive,inactive,inactive,inactive,inactive,–,27.3 µM (active),–
COC(=O)c1ccccc1S(=O)(=O)NC(=O)Nc1nc(C)nc(OC)n1,inactive,inactive,inactive,inactive,inactive,–,inactive,inactive,–,–
CC(Cc1ccc(OCC(=O)O)cc1)NCC(O)c1csc(C(F)(F)F)n1 (configuration not stated),inactive,–,inactive,inactive,inactive,inactive,6110 nM (active),3.86 µM (active),–,–
ClC1(Cl)C2(Cl)C3(Cl)C4(Cl)C(Cl)(Cl)C5(Cl)C3(Cl)C1(Cl)C5(Cl)C24Cl (configuration not stated),inactive,–,inactive,inactive,inactive,inactive,inactive,inactive,inactive,–
COc1cnc(OC)n2nc(NS(=O)(=O)c3c(OCC(F)F)cccc3C(F)(F)F)nc12,inactive,–,inactive,inactive,inactive,inactive,inactive,inactive,–,–
CCCCn1cc[n+](C)c1.[Cl][Fe-]([Cl])([Cl])[Cl],inactive,inactive,inactive,inactive,inactive,–,–,inactive,–,–
[C-]1=CC=CC1.[Cl][Zr+2][Cl].c1cc[cH-]c1,inactive,inactive,inactive,inactive,inactive,–,–,inactive,–,–
Nc1ccc(Cl)cc1C(=O)c1ccccc1F,inactive,–,inactive,inactive,inactive,–,inactive,inactive,10.6 µM (active),–
ClCBr,inactive,–,inactive,inactive,inactive,inactive,inactive,inactive,–,–
[Cl-].[Cl-].[Cl-].[Yb+3],inactive,inactive,inactive,inactive,inactive,–,–,–,–,–
C=C(C)C(=O)[O][Sn]([CH2]CCC)([CH2]CCC)[CH2]CCC,0.77 µM (active),–,inactive,12.2 µM (active),inactive,0.486 µM (active),172 nM (active),0.486 µM (active),–,–
COC(=O)C(C)N(C(=O)c1ccco1)c1c(C)cccc1C (configuration not stated),inactive,–,inactive,inactive,inactive,inactive,inactive,inactive,–,–
[F][Sn]([c]1ccccc1)([c]1ccccc1)[c]1ccccc1,24.3 µM (active),2.17 µM (active),–,inactive,inactive,–,96.9 nM (active),0.154 µM (active),–,–
CCNS(=O)(=O)C(F)(F)C(F)(F)C(F)(F)C(F)(F)C(F)(F)C(F)(F)C(F)(F)C(F)(F)F,inactive,–,inactive,inactive,inactive,–,–,65.7 µM (active),inactive,–
CNC(=O)O/N=C(\C)C(C)S(C)(=O)=O (configuration not stated),inactive,inactive,inactive,inactive,inactive,–,inactive,–,–,–
C[C@]12Cc3cn[nH]c3C[C@@H]1CC[C@@H]1[C@@H]2CC[C@@]2(C)[C@H]1CC[C@]2(C)O,inactive,inactive,inactive,inactive,inactive,–,inactive,–,–,–
C[C@]12C/C(=C/O)C(=O)C[C@@H]1CC[C@@H]1[C@@H]2CC[C@@]2(C)[C@H]1CC[C@]2(C)O,inactive,–,inactive,inactive,inactive,inactive,55 µM (active) and 21.1 µM (active),61.7 µM (active),–,inactive
O=c1[nH]c(Cl)c(Cl)cc1Cl,inactive,–,–,inactive,inactive,–,inactive,inactive,inactive,–
C=CCOC(=O)c1ccccc1N,inactive,–,inactive,inactive,inactive,inactive,inactive,inactive,–,–
N#CSCc1ccccc1,inactive,inactive,inactive,inactive,inactive,–,inactive,–,–,–
CC(=O)[O-].CC(=O)[O-].CC(=O)[O-].[Cr+3],inactive,inactive,inactive,inactive,inactive,–,inactive,–,–,–
Nc1nc(N)c(N)c(N)n1,inactive,inactive,inactive,inactive,inactive,–,–,–,–,–
N#CCCl,inactive,inactive,inactive,inactive,inactive,–,inactive,inactive,–,–
O=c1c2ccccc2c(=O)c2c1cc(Cl)c1[nH]c3c([nH]c12)c(Cl)cc1c(=O)c2ccccc2c(=O)c13,inactive,–,inactive,inactive,inactive,inactive,inactive,inactive,–,–
CC(C)N(C(=O)CCl)c1ccccc1,inactive,–,inactive,inactive,inactive,27.3 µM (active) and 54.5 µM (active),68.6 µM (active) and 9.69 µM (active),30.6 µM (active) and 24.3 µM (active),19.3 µM (active),–
